Test results taken from PubChem BioAssay (NCI).
This is part of a sample that, as a whole, favours compounds with a hit. Of some 83,000 tested, about 20% had one in any assay.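 Interpretation: 100, growth as untreated; towards 0, rising growth inhibition; 0, no net growth; 0 to -100, cell death. Compounds scoring below 10 were considered active.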 Unmarked numbers belong to inactive results. Activity calls are given as the source filed them.

test system: ACHN renal; experiment: NCI-60 one-dose screen, 48 h (100 = growth as untreated, 0 = no growth, -100 = all killed); conditions: 10 µM unless noted

| SMILES | growth |
| --- | --- |
| CCOC(=O)[C@@H](C)C[C@H](Cc1ccccc1)NC(=O)c1csc([C@@H](C[C@H](C(C)C)N(C)C(=O)[C@H](CC)NC(=O)[C@H]2CCCCN2C)OC(C)=O)n1 | 25.9% |
| CCN(CCO)C(Cc1ccccc1)c1ccccc1 (configuration not stated) | 108% |
| Cn1cc(-c2csc(-c3cn(CCN4CCOCC4)c4ccc(F)cc34)n2)c2cccnc21 | 17.7% |
| O=[N+]([O-])c1cc(I)cc([N+](=O)[O-])c1 | 121% |
| O=[N+]([O-])CC(O)C(Cl)(Cl)Cl (configuration not stated) | 96.5% |
| N#C[S-].[Au+].c1ccc(CN2[CH-]N(Cc3ccccc3)C(c3ccccc3)=C2c2ccccc2)cc1 | 2.08% (active) |
| CC[C@H](NC(=O)[C@H]1CCCCN1C)C(=O)N(C)[C@H](C[C@@H](OC(C)=O)c1nc(C(=O)N[C@@H](Cc2ccccc2)C[C@H](C)C(=O)O)cs1)C(C)C | 34.4% |
| CC(=O)O[C@H](C[C@H](C(C)C)N(C)C(=O)[C@@H](NC(=O)[C@H]1CCCCN1C)C(C)C)c1cccc(C(=O)N[C@@H](Cc2ccccc2)C[C@H](C)C(=O)O)n1 | 35.3% |
| [Cl][Hg][c]1cc[c]([Hg][Cl])o1 | 3.3% (active) |
| Clc1ccc(N2COOC3(OOC2)C2CC4CC(C2)CC3C4)cc1 | 29.4% |
| COC(=O)[C@@H](C)C[C@H](Cc1ccccc1)NC(=O)c1nc([C@@H](C[C@H](C(C)C)N(C)C(=O)[C@@H](NC(=O)[C@H]2CCCCN2C)C(C)C)OC(C)=O)sc1C | 24.5% |
| CC1=C(CCCOC(=O)CN)C2=C(C)C3(CC3)[C@@](C)(O)C(=O)C2=C1 | 97.4% |
| COC(=O)[C@@H](C)C[C@H](Cc1ccccc1)NC(=O)c1csc(CC[C@H](C(C)C)N(C)C(=O)[C@@H](NC(=O)[C@H]2CCCCN2C)C(C)C)n1 | 45.2% |
| COC(=O)[C@H](C[C@H](Cc1ccccc1)NC(=O)c1csc([C@@H](C[C@H](C(C)C)N(C)C(=O)[C@@H](NC(=O)[C@H]2CCCCN2C)C(C)C)OC(C)=O)n1)NC(=O)OCc1ccccc1 | 13.5% [8.5 µM] |
| [Au+].[N-]=C=O.c1ccc(CN2[CH-]N(Cc3ccccc3)C(c3ccccc3)=C2c2ccccc2)cc1 | 93.2% |
| CNCc1cccnc1 | 106% |
| CC(=O)O[C@H](C[C@H](C(C)C)N(C)C(=O)[C@@H](NC(=O)[C@H]1CCCCN1C)C(C)(C)C)c1nc(C(=O)N[C@@H](Cc2ccccc2)C[C@H](C)C(=O)O)cs1 | 29% |

| SMILES | growth |
| --- | --- |
| Nc1ccc(Cl)cc1 | 108% |
| Fc1cccc(NCOOC2(OOCNc3cccc(F)c3)CCCCC2)c1 | 95% |
| COC(=O)[C@@H](NC(=O)c1cn(CCC2CCCCC2)c2ccccc12)C(C)(C)C | 59.5% |
| CCOc1ccccc1C(=O)OCC(Cl)(Cl)Cl | 111% |
| CCOP(=O)(Cc1ccc(C#N)cc1)OCC | 110% |
| N#CCCNc1ccccc1 | 101% |
| C[C@]12CC[C@H]3[C@@H](CC[C@]4(O)C[C@@H](O[C@@H]5O[C@H](CO)[C@@H](O[C@@H]6OC[C@@H](O)[C@H](O)[C@H]6O)[C@H](O)[C@H]5O)CC[C@]34C=O)[C@@]1(O)CC[C@@H]2C1=CC(=O)OC1 | -34.3% (active) |
| O=P(N1CC1)(N1CC1)N1CCc2ccccc21 | 108% |
| COc1cc([C@@H]2c3cc4c(cc3[C@H](OC(C)=O)[C@H]3COC(=O)[C@H]23)OCO4)cc(OC)c1OC | 28.7% |
| COC(=O)[C@@H](C)C[C@H](Cc1ccc(F)cc1)NC(=O)c1csc([C@@H](C[C@H](C(C)C)N(C)C(=O)[C@@H](NC(=O)[C@H]2CCCCN2C)C(C)C)OC(C)=O)n1 | 22.1% |
| N#C[Se]CCN1C(=O)c2ccccc2C1=O | 63.2% |
| O=[N+]([O-])c1c(Br)sc(Br)c1[N+](=O)[O-] | -56.4% (active) |
| CN1C(=O)C(=Cc2cn(CCCCCCn3c4ccccc4c(=O)c4ccccc43)c3ccccc23)C(=O)N(C)C1=O | 92.9% |
| CCCCCCCC[n+]1ccc2ccccc2c1 | 94.8% |
| COC(=O)C12CC(NC(=O)c3csc([C@@H](C[C@H](C(C)C)N(C)C(=O)[C@@H](NC(=O)[C@H]4CCCCN4C)C4CC4)OC(C)=O)n3)(C1)C2 | 33.6% |
| Cn1cc(-c2csc(-c3cn(CCCCN4CCCCC4)c4ccccc34)n2)c2cccnc21 | -96.4% (active) |
| CC1(C)N=C(N)N=C(N)N1c1ccc(CCC(=O)Nc2ccc(S(=O)(=O)F)cc2)c(Cl)c1 | 47.9% |

test system: CAKI-1 renal; experiment: as above; conditions: 10 µM unless noted

| SMILES | growth |
| --- | --- |
| C1CCC([PH+](C2CCCCC2)C2CCCCC2[PH+](C2CCCCC2)C2CCCCC2)CC1.O=C(C1[CH-]CCCC1)C1CCCC[N-]1.[Au] (configuration not stated) | -57.4% (active) |
| CC(C)(N)Cc1ccccc1 | 97.6% |
| C[C@@H]1O[C@@H](O[C@H]2C[C@@H](O)[C@]3(CO)C4C(CC[C@]3(O)C2)[C@@]2(O)CC[C@H](C3=CC(=O)OC3)[C@@]2(C)C[C@H]4O)[C@H](O)[C@H](O)[C@H]1O (some centres not stated) | -73.4% (active) |
